This note sets out measurements from PubChem BioAssay (EPA / NIEHS).

Records with an inconclusive call do not appear. Active and inactive are the calls of the source. The calls were made as follows, unless noted: active = hit-call score of the fitted dose curve at least 0.9, where 1 is the maximum; inconclusive = response in the unintended direction; inactive = score below 0.9.

The target of assay [1] is Cellular tumor antigen p53 (Homo sapiens) (UniProt P04637). Put plainly: TOX21_p53_BLA_p2_ratio: Tox21 HCT-116 p53 Agonism Beta-lactamase Assay, Ratio, Phase 2 (AID 2283592). Summed up:
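Read-out is the blue/green (460/530 nm, 405 nm excitation) ratio after 2 h CCF4-AM loading, fitted as gain versus DMSO. Compounds, pinned at 217-fold dilution from DMSO stocks, stayed 16 h on HCT-116 beta-lactamase reporter cells seeded 5 h earlier.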

The nature of assay [2]: TOX21_p53_BLA_p3_viability: Viability Assessment in the Tox21 HCT-116 p53 Agonism Beta-lactamase Assay, Phase 3 (AID 2283593).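 Also: cells exposed to compound for 16 h before reading.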 The gist of the method: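 HCT116 cells, 4000/well, dosed 5 h after plating by pin transfer (217-fold dilution from DMSO stock) and incubated 16 h at 37C, 5% CO2. Viability read as ATP luminescence with CellTiter-Glo after 30 min at room temperature.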

For assay [3], the target named is Cellular tumor antigen p53 (Homo sapiens) (UniProt P04637). Put plainly: TOX21_p53_BLA_p3_ratio: Tox21 HCT-116 p53 Agonism Beta-lactamase Assay, Ratio, Phase 3 (AID 2283596). Summed up: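 Cells were seeded at 4000/well, rested 5 h at 37C, then dosed with DMSO compound solutions (217-fold dilution) for 16 h. CCF4-AM substrate was loaded for 2 h at room temperature, and the 460/530 nm emission ratio was fitted for gain of signal versus DMSO.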

Assay [4] can be described thus: TOX21_p53_BLA_p4_viability: Viability Assessment in the Tox21 HCT-116 p53 Agonism Beta-lactamase Assay, Phase 4 (AID 2283597).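 Also: hits lower the luminescence signal meaning cytotoxicity.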 The gist of the method: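 Cytotoxicity as reduced cellular ATP (CellTiter-Glo luminescence, 30 min room temperature), measured in the same wells following the CCF4 FRET p53 reading. Human HCT-116 cells received compounds in DMSO (217-fold dilution) for 16 h.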

Assay [5] has as its target Cellular tumor antigen p53 (Homo sapiens) (UniProt P04637). Put plainly: TOX21_p53_BLA_p5_ratio: Tox21 HCT-116 p53 Agonism Beta-lactamase Assay, Ratio, Phase 5 (AID 2283599). Summed up:
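HCT-116 p53-bla cells (4000/well) plated 5 h, dosed with compound (217-fold DMSO dilution) for 16 h at 37 C; CCF4-AM substrate 2 h at room temperature. Activity is the 460/530 nm emission ratio (405 nm excitation), fitted in gain-of-signal direction versus DMSO.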

Assay [6] is described as follows: TOX21_p53_BLA_p5_viability: Viability Assessment in the Tox21 HCT-116 p53 Agonism Beta-lactamase Assay, Phase 5 (AID 2283600). Summed up: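 Viability came from CellTiter-Glo ATP luminescence, read after 30 min at room temperature. Before this, HCT-116 p53-bla cells (4000/well) had 16 hours of compound exposure at 37C, with DMSO stocks diluted 217-fold on transfer.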

In assay [7] the target is Cellular tumor antigen p53 (Homo sapiens) (UniProt P04637). The experiment in a line: TOX21_p53_BLA_p4_ratio: Tox21 HCT-116 p53 Agonism Beta-lactamase Assay, Ratio, Phase 4 (AID 2283601). Summed up: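 HCT-116 p53 beta-lactamase reporter cells (4000/well) preincubated 5 h, then compound (217-fold dilution of DMSO stock) for 16 h at 37C. CCF4-AM substrate added 2 h at room temperature; 460/530 nm emission ratio fitted upward versus DMSO.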

A short description of assay [8]: CCTE_Harrill_HTTr_Viability_MCF7: CCTE's 6-hour Cell Viability Assessment for the High-Throughput Transcriptomics (HTTr) Platform, in MCF-7 cells cultured in DMEM + 10% fetal bovine serum, Harrill Lab (AID 2284010; active = hit-call score of the fitted dose curve at least 0.9, where 1 is the maximum; inactive = score below 0.9). Summed up: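 PI exclusion, high-content imaging; 8-pt dilution series, 6 h exposure; bidirectional fit vs DMSO (neg. ctrl/baseline); gain of signal = loss of membrane integrity.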

The nature of assay [9]: CCTE_Harrill_HTTr_Apoptosis_MCF7: CCTE's 6-hour Apoptosis Assessment for the High-Throughput Transcriptomics (HTTr) Platform, in MCF-7 cells cultured in DMEM + 10% fetal bovine serum, Harrill Lab (AID 2284011; active = hit-call score of the fitted dose curve at least 0.9, where 1 is the maximum; inactive = score below 0.9). The gist of the method:
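High-content imaging of CellEvent Caspase 3/7 Green signal follows a six-hour exposure, with eight concentrations per chemical. MCF-7 cells grown in DMEM plus 10% fetal bovine serum; activity fitted in both directions against DMSO.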

Assay [10] in a line: CCTE_Harrill_HTTr_CellCount_MCF7: CCTE's Cell Proliferation Assessment for the High-Throughput Transcriptomics (HTTr) Platform, Harrill Lab (AID 2284012).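 Also: count of Hoechst-stained nuclei per well by high-content imaging in MCF-7 cells; cells exposed to compound for six hours; intended direction is loss of nuclei count meaning fewer cells.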 The gist of the method:
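Readout: Hoechst nuclear count by high-content imaging. MCF-7, 8-point dilution series, 6 h exposure. Bidirectional fit vs DMSO baseline.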

Chain of Cellular tumor antigen p53 (Homo sapiens) (P04637 whole entry, looked up): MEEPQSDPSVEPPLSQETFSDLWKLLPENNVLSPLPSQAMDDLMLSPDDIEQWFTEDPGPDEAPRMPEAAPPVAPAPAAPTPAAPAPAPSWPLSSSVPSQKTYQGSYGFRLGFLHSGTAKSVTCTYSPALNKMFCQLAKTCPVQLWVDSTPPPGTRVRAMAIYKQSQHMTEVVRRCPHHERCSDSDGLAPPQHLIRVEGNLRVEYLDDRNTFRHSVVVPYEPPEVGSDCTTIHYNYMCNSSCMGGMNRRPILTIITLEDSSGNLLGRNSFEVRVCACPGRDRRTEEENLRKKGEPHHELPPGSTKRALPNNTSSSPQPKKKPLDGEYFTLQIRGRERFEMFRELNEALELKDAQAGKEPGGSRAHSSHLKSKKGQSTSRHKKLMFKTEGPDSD

In the case of `CC(C)(C)C(=O)OCOC(=O)[C@@H]1N2C(=O)[C@@H](N=CN3CCCCCC3)[C@H]2SC1(C)C`, the outcome in [1], in assay [2], in assay [3], in [4], in [5] and in [6] was inactive. The result in assay [7] was inactive.

On to `Cc1cc(S(=O)(=O)O)c(N)cc1Cl`, for which the result in assay [1], in assay [2], in assay [3], in [4], in assay [5] and in assay [6] was inactive. For the same compound, the outcome in assay [7] was inactive.

On to `COc1ccc(-c2noc(CC(=O)O)c2-c2ccc(OC)cc2)cc1`, for which the outcome in [1], in assay [2], in [3], in assay [4], in assay [5] and in [6] was inactive. Besides, in assay [7], the outcome was inactive.

For the compound `CCN(CC)CCNc1ccc(CO)c2sc3ccccc3c(=O)c12`, the half-maximal activity concentration (AC50) in assay [1] was 16.2 µM (active); in assay [3], 23.2 µM (active); in assay [4] it was 33.2 µM (active); in assay [5], 20.5 µM (active); in assay [7], 14.3 µM (active). The compound was classed as inactive in assay [2] and in assay [6].

As for `CC(C)(C)S`, the result in assay [1], in [2], in assay [3], in assay [4], in assay [5] and in assay [6] was inactive. Further, in assay [7], the outcome was inactive.

Turning to `COc1ncnc(NS(=O)(=O)c2ccc(N)cc2)c1OC`, the outcome in [1], in assay [2], in assay [3], in assay [4], in assay [5] and in [6] was inactive. In addition, in [7], the result was inactive.

`O=C(O)c1nc(=O)[nH]c(=O)[nH]1`: the result in [1], in assay [2], in assay [3], in [4], in [5] and in [6] was inactive. Moreover, the outcome in assay [7] was inactive.

Take `CO[C@@H]1[C@@H](OC)[C@H](C)[C@@](O)(CC(=O)O)O[C@H]1[C@H](C)[C@H]1O[C@@]2(CC[C@@](C)([C@H]3CC[C@@](C)([C@@H]4O[C@@H]([C@H]5O[C@](C)(O)[C@H](C)C[C@@H]5C)C[C@@H]4OC4C[C@H](OC)[C@@H](OC)[C@H](C)O4)O3)O2)C[C@H](O)[C@H]1C` (stereo partly specified): the half-maximal activity concentration (AC50) in assay [1] was 8.98 µM (active); in assay [5] it was 16.7 µM (active). The compound was classed as inactive in assay [2], in assay [3], in [4] and in assay [7].

With `CN1C(=O)CN2CCc3ccccc3C2c2cc(Cl)ccc21` (stereo unspecified), the AC50 is 35.6 µM (active) in assay [1], 39.8 µM (active) in [3], 22.8 µM (active) in assay [5] and 33.8 µM (active) in assay [7]. For the same compound, the compound was classed as inactive in assay [2] and in [4].

As to `O=[N+]([O-])c1cccc(S(=O)(=O)O)c1`, the outcome in assay [1], in assay [2], in [3], in assay [4], in [5] and in assay [6] was inactive. The outcome in assay [7] was inactive.

Consider `CN1C[C@@H]2C[C@H]1CN2c1cc2c(cc1F)c(=O)c(C(=O)O)cn2C1CC1`, for which the outcome in assay [1], in assay [2], in assay [3], in assay [4], in assay [5] and in [7] was inactive.

Consider `CC(C)(C)NCC(O)c1ccc(O)c(CO)c1` (stereo unspecified), for which the outcome in [1], in [2], in [3], in assay [4], in assay [5] and in assay [6] was inactive. Also, the outcome in assay [7] was inactive.

On to `CC(C)(C)NC[C@H](O)COc1nsnc1N1CCOCC1`, for which the result in [1], in assay [2], in assay [3], in [4], in assay [5] and in assay [6] was inactive. Moreover, the outcome in assay [7], in assay [8], in assay [9] and in [10] was inactive.

The AC50 is the concentration at which the activity in the assay is half-maximal.
